Reference: paper PMC5540273 (PLoS ONE, 2017)

What was measured:
Conditions in all cases: concentration: 1 μM, replicates: in singlicate; n = 1
DAPK1 = system: DAPK1
DAPK2 = system: DAPK2
DAPK3 = system: DAPK3
DCAMKL1 = system: T1, DCAMKL1
T1 construct: gene DCLK1

DCAMKL2 = system: T2, DCAMKL2
T2 construct: gene DCLK2

DCAMKL3 = system: T3, DCAMKL3
T3 construct: gene DCLK3

DDR1 = system: DDR1
DDR2 = system: DDR2
DLK = system: T4, DLK
T4 construct: gene MAP3K12

DMPK2 = system: T5, DMPK2
T5 construct: gene CDC42BPG

DMPK = system: DMPK
DRAK1 = system: T6, DRAK1
T6 construct: gene STK17A

DRAK2 = system: T7, DRAK2
T7 construct: gene STK17B

DYRK1A = system: DYRK1A
DYRK1B = system: DYRK1B
DYRK2 = system: DYRK2
EGFR = system: EGFR
EIF2AK1 = system: EIF2AK1
EPHA1 = system: EPHA1
EPHA2 = system: EPHA2
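Further: KINOMEscan kinase panel screen.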

Row | Structure (SMILES) | %Inh (DAPK1) | %Inh (DAPK2) | %Inh (DAPK3) | %Inh (DCAMKL1) | %Inh (DCAMKL2) | %Inh (DCAMKL3) | %Inh (DDR1) | %Inh (DDR2) | %Inh (DLK) | %Inh (DMPK2) | %Inh (DMPK) | %Inh (DRAK1) | %Inh (DRAK2) | %Inh (DYRK1A) | %Inh (DYRK1B) | %Inh (DYRK2) | %Inh (EGFR) | %Inh (EIF2AK1) | %Inh (EPHA1) | %Inh (EPHA2)
1 | CN1c2ccc(NCc3ccc(F)cc3)cc2-c2c(cnn2C)S1(=O)=O | 3% | 12% | 15% | 16% | 25% | 9% | 0% | 31% | 0% | 0% | 0% | 0% | 0% | 0% | 16% | 0% | 0% | 0% | 0% | 12%
2 | O=C(NCCNc1ccnc(Nc2ccc(F)cc2)n1)Nc1ccccc1F [GSK1379880] | 0% | 0% | 9% | 19% | 0% | 24% | 29% | 18% | 0% | 0% | 0% | 0% | 0% | 15% | 6% | 12% | 22% | 0% | 19% | 0%
3 | COC(=O)Nc1nc2cc(Oc3ccc(NC(=O)Nc4cc(F)ccc4F)cc3)ccc2[nH]1.Cl [GW701424] | 0% | 0% | 8% | 11% | 0% | 17% | 100% | 99.2% | 0% | 1% | 0% | 2% | 0% | 5% | 6% | 0% | 35% | 0% | 11% | 63%
4 | Cc1ccc(NC(=O)c2ccnc(N3CCN(C)CC3)c2)cc1-c1ccc(C(=O)NCC2CC2)cc1 [GW775604] | 5% | 0% | 0% | 0% | 15% | 0% | 77% | 59% | 0% | 0% | 7% | 0% | 0% | 0% | 0% | 0% | 0% | 0% | 0% | 0%
5 | CC(=O)Nc1ccc(COc2ccc(Nc3ccnc4cc(-c5ccccn5)ccc34)cc2)cc1.Cl [GW440148] | 0% | 0% | 21% | 5% | 0% | 9% | 29% | 0% | 71% | 2% | 0% | 1% | 21% | 4% | 33% | 11% | 23% | 0% | 11% | 0%
6 | Cn1cc(-c2ccc3c(c2)CCN3C(=O)Cc2ccccc2Cl)c2c(N)ncnc21 [GSK2608885] | 0% | 0% | 5% | 13% | 1% | 35% | 100% | 93.4% | 6% | 100% | 0% | 0% | 0% | 7% | 12% | 29% | 100% | 6% | 88% | 77%
7 | C[C@@H](Oc1cc(-n2cnc3ccc(NC(=O)NC(C)(C)C)cc32)sc1C(N)=O)c1ccccc1Cl [GSK346294] | 20% | 10% | 19% | 31% | 0% | 0% | 16% | 18% | 33% | 16% | 0% | 0% | 0% | 0% | 0% | 15% | 32% | 0% | 4% | 0%
8 | O=C1Cc2cc(Nc3nc(NCc4cccc(S(=O)(=O)C(F)(F)F)c4)ncc3C(F)(F)F)ccc2N1 | 0% | 0% | 0% | 15% | 0% | 12% | 0% | 11% | 33% | 19% | 5% | 6% | 0% | 13% | 26% | 0% | 0% | 0% | 19% | 3%
9 | Fc1ccc(-c2nn3c(OCC(F)(F)F)cccc3c2-c2ccncc2)cc1 [GW514784] | 0% | 0% | 0% | 0% | 0% | 36% | 80% | 81% | 40% | 95.3% | 0% | 18% | 0% | 3% | 0% | 10% | 20% | 0% | 8% | 7%
